Bioassay records as filed in PubChem BioAssay.
TrxR1 inh = inhibitors of rat thioredoxin reductase 1 | O89049 | recombinant rTrxR1, NADPH fluorescence consumption, selenite substrate | Potency, µM (top dose mostly 114 µM), usual class: inhibitors | hit rate 1% among 390,000 | AID 588453; note: nearly all actives have a fitted effect of over 65% in size
Target sequence (O89049 whole entry, looked up): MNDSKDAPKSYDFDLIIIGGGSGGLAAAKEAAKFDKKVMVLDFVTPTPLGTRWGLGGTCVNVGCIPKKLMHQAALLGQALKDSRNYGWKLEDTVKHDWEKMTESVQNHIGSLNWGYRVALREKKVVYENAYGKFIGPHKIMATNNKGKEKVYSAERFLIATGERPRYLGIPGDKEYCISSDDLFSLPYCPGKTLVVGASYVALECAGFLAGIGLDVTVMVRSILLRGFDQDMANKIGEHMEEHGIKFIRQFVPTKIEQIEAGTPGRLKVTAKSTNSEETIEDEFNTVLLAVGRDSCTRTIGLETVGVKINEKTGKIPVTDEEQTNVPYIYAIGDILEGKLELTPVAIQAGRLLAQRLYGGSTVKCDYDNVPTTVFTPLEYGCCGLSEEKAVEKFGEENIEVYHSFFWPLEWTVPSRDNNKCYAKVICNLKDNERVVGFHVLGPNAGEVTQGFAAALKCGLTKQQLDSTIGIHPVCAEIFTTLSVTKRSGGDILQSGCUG
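Rat TrxR1 (90 nM in the dispensed reagent) was pre-reduced with 400 uM NADPH for 5 min at room temperature, then incubated with compound for 15 min. After 400 uM selenite was added, NADPH fluorescence (Ex 340/Em 450 nm) was followed for 8 min.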
Sfp PPTase inh = inhibitors of Bacillus subtilis Sfp phosphopantetheinyl transferase | Biochemical Sfp PPTase activity, qHTS | Q9F4F7 | Potency, µM, most hits filed as inhibitors | hit rate 3.5% among 310,000;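 note: the enzyme is Sfp with the accession as filed and its product quenches rhodamine fluorescence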
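Fluorescence-quenching assay: 15 nM Sfp-PPTase preincubated 15 min at room temperature with compound, then 5 uM rhodamine-CoA and 12.5 uM BHQ-2-labelled YbbR peptide added. Fluorescence (ex 525/em 598 nm) read at start and after 30 min; difference gives rate.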
VDR inhibitor = vitamin D3 receptor (human) inhibition. hit rate 0.93% among 400,000. VDR-SRC2-3 peptide fluorescence polarization, 2 h. Potency, µM, usual class: inhibitors
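Measured by FP: displacement of SRC2-3 coactivator peptide from VDR by library compounds, following a two-hour ambient incubation.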
GLS inh = glutaminase GLS (human) inhibition; O94925; GLS enzymatic activity, qHTS titration; Potency, µM (series often up to 45.5 µM), most hits filed as inhibitors; hit rate 0.21% among 410,000
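Glutamate formation by hKGA was monitored fluorometrically using coupled glutamate oxidase, HRP and Amplex Red. Substrate was added as 1 mM L-glutamine solution; incubation was 30 min at RT after an initial read.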
TrxR1 substrate = substrates of rat thioredoxin reductase 1. O89049. purified TrxR1 substrate turnover, NADPH consumption readout. Potency, µM (series often up to 114 µM). hit rate 0.01% among 390,000. AID 588456; note: nearly all actives have a fitted effect of over 50% in size
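Rat TrxR1, dispensed at 90 nM, was prereduced with 400 uM NADPH (final) for 5 min at ~22 deg C, then incubated with compound 15 min before 400 uM selenite. A first-read NADPH fluorescence drop versus no-compound background flagged substrates.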
KAT2A inh = inhibitors of human GCN5L2 histone acetyltransferase. Q92830. GCN5L2 HAT assay, ThioGlo1 CoA-SH fluorescence. Potency, µM (top dose mostly 58.9 µM), usual class: inhibitors. hit rate 0.21% among 390,000
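Preincubate 20nM GCN5L2 with compound 15 min, RT → add 50uM ThioGlo1 + 75uM H3(1-25) + 70uM acetyl-CoA → read fluorescence 0 and 20 min. Primary qHTS; fluorescent artifacts likely.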
Numbers stand for hits; – = inactive; ? = inconclusive; · = not tested or not shown. Rows were chosen to be rich in hits. Some 3.8% of all compounds tested hit in one or more screens of this group. Calls come from the whole dose curve; as a rule, active = well fitted curve in the direction sought with a large enough effect; inconclusive = small, poorly fitted or top-dose-only effect, or another doubt; inactive = no such curve, though single readings can be large; an effect the other way counts as inactive or inconclusive.

SMILES	TrxR1 inh	Sfp PPTase inh	VDR inhibitor	GLS inh	TrxR1 substrate	KAT2A inh
Cc1ccc(-c2cccc(NC(=O)C3C(C(=O)O)[C@@H]4C=C[C@H]3C4)c2)o1 (stereo partly drawn)	?	7.94µM	–	–	–	–
O=C(COC(=O)/C=C/c1cccs1)Nc1nc(-c2cccc(Br)c2)cs1	–	–	–	–	–	–
CCOC(=O)c1c(C)nc2ccccc2c1-c1ccccc1	–	79µM	–	–	–	–
CCCCc1nc2c(c3c1C[C@H](C)OC3)CN(S(=O)(=O)c1ccc3c(c1)OCCN3C)CC2	·	–	·	·	·	·
COc1ccccc1C(=O)NNC(=O)c1cccc(C)c1	–	–	71µM	?	–	–
Cn1nnnc1SCC(=O)Nc1ccc(Br)cc1Br	–	·	–	–	–	–
CN(Cc1ccco1)c1ccnc(-c2ccccc2C(F)(F)F)n1	·	–	45µM	·	·	–
Cc1cc(C)c(S(=O)(=O)N2CCN(C(=O)c3ccccc3OCc3c(C)noc3C)CC2)c(C)c1	–	·	–	–	–	·
CC(=O)c1cc(CN2CCN(CCC(C)C)C(CCO)C2)cs1 (stereo not drawn)	?	–	?	–	–	–
CCCC(=O)N(c1ccc2oc(C)c(C(C)=O)c2c1)S(=O)(=O)c1ccc(C(=O)O)cc1	–	–	–	–	–	–
Cc1ccc(C2=CC(C)(c3ccc(C)cc3)Nc3nc(C(F)(F)F)nn32)cc1 (stereo not drawn)	–	–	–	–	–	–
Clc1cccc(-c2ccc3ncnc(NCc4cccnc4)c3c2)c1	–	·	–	–	–	–
CCOC(=O)C1=C(N)Oc2cc(O)ccc2C1c1ccc([N+](=O)[O-])cc1 (stereo not drawn)	–	25.1µM	–	–	–	–
O=C(Nc1ccc(F)cc1)c1ccc(-n2ccnc2)nc1	–	–	–	–	–	–
COC(=O)c1scc(C)c1NC(=O)c1ccc(Cl)cc1	–	–	–	–	–	–
CCOc1ccc(Br)cc1S(=O)(=O)Nc1ccc(NC(=O)c2ccccc2C)cc1	–	–	–	–	–	–
COc1ccc(C(=O)N2N=C(c3cccc(OC)c3)CC2(O)C(F)(F)F)cc1 (stereo not drawn)	–	50.1µM	–	–	–	–
Cc1ccc(S(=O)(=O)Nc2ccc(Nc3ccccc3)cc2)cc1	–	–	–	–	–	–
COc1cccc(C2=NN(C(=O)c3ccco3)C(c3ccco3)C2)c1 (stereo not drawn)	?	50µM	–	–	–	–
Oc1ccccc1C=NN1CCCCCC1	–	·	–	?	–	·
CC(=O)Nc1ccc(-c2csc(NNC(=O)c3ccc(C)cc3)n2)cc1	?	7.9µM	–	–	–	–
CCOC(=O)c1c(-c2cc(OC)c(OC)c(OC)c2)csc1N	·	·	·	–	·	·
O=C(O)c1cccc(N2C(=O)c3cc([N+](=O)[O-])cc4cc([N+](=O)[O-])cc(c34)C2=O)c1	11µM	–	56µM	?	–	?
COc1ccc([C@H]2C(C#N)=C([S-])N[C@](C)(O)[C@@H]2[n+]2ccccc2)cc1	–	25.1µM	?	–	–	–
Cc1cc(N/N=C/c2cccc(Br)c2)nc2ccccc12	–	20µM	–	–	–	–
SMILES	TrxR1 inh	Sfp PPTase inh	VDR inhibitor	GLS inh	TrxR1 substrate	KAT2A inh
CN(O)/C=C1\C(=O)Nc2ccccc21	?	50µM	–	–	–	–
CC(NC(=O)c1cnn2c1NC(=C1CC1)C=C2C(F)F)c1ccncc1 (stereo not drawn)	–	·	·	·	–	·
N#Cc1c(NC(=O)c2cnn3cccnc23)sc2c1CCCC2	–	45µM	–	–	–	–
C#CCN(C[C@H]1[C@H](OC(=O)NC2CCCC2)[C@H](OC(=O)NC2CCCC2)C[C@@H](C(=O)OC)[C@H]1C(=O)OC)S(=O)(=O)c1ccc(C)cc1	·	·	·	–	·	·
COc1ccc(-c2cc(C(=O)Nc3ccccc3N3CCOCC3)c3ccccc3n2)cc1OC	–	–	–	–	–	–
CC1=CCc2c(cc3oc(C)cc(=O)c3c2O)OC1	·	–	–	·	·	–
COc1cc(C2(c3ccc(O)c(OC)c3)C(=O)Nc3c(C)cc(Br)cc32)ccc1O	–	·	–	2.5µM	–	·
Cc1[nH]n(-c2ccc([N+](=O)[O-])cc2)c(=O)c1C=NCCc1c(C)[nH]c2ccccc12	–	79µM	–	–	–	–
O=C(CSc1nc2ccccc2o1)c1cc2ccccc2oc1=O	–	–	–	–	–	–
Cc1ccc2[nH]c(=O)c(CN(Cc3ccco3)C(=O)c3cccs3)cc2c1	·	–	·	·	·	–
O=C(/C=C/c1ccc(NC(=O)c2ccccc2-c2ccccc2C(=O)O)cc1)c1ccccc1	–	–	20µM	–	–	?
